In PubChem BioAssay AID690 (Sanford-Burnham Center for Chemical Genomics, 2007):
Out of some 96,000 compounds screened, about 80 (0.08%) were called active. How the calls were made is not given here. The list is a sample of the results. Entries with a potency or affinity are not part of this list.

Each compound was assayed against Alkaline phosphatase, placental type (Homo sapiens) (UniProt P05187) (assay: PLAP enzyme inhibitors, biochemical, luminescence, HTS (AID 690)). Conditions: purified PLAP, luminescent substrate; at 20 µM; active compounds read high.
Chain of Alkaline phosphatase, placental type (Homo sapiens) (P05187 whole entry, looked up): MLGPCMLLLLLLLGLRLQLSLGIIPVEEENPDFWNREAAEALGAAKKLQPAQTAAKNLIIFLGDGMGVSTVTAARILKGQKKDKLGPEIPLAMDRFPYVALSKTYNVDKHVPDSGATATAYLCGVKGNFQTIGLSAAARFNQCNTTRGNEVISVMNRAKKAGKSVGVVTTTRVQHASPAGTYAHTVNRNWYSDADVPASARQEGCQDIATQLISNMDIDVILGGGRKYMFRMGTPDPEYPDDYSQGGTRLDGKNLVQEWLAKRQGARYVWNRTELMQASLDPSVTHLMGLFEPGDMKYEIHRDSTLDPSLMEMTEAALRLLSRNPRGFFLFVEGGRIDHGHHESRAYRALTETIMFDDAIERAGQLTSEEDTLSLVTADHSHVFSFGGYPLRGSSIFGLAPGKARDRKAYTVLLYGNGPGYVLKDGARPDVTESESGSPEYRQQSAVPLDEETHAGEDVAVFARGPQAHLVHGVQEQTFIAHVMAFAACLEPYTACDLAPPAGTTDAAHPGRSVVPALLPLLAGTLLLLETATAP

inhibition, inactive:
CN(C)c1ccc(/C=C/c2cc[n+]([O-])cc2)cc1 5.5%
C[n+]1ccc(/C=C/c2ccc(Br)cc2)cc1 33.9%
CN(C)c1nc(C(=O)NN)nc(N(C)C)n1 21.7%
CC1=C(/C=C/C(=O)O)C(C)(C)CCC1 -32.1%
O=C(COC(=O)c1ccc(Cl)c(S(=O)(=O)N2CCCC2)c1)NC1CCCC1 -44.5%
N#C/C(=C\c1ccc[nH]1)S(=O)(=O)c1ccccc1 -3.2%
CCn1cc(/C=C(/C#N)S(=O)(=O)c2ccccc2)cn1 -12.8%
Cc1ccc(S(=O)(=O)N[C@@H](CC(C)C)C(=O)NCc2ccco2)cc1 18.5%
CC1(C)OC(=O)C(=CNc2ccc(F)cc2)C(=O)O1 19.1%
O=C(Nc1ccc(F)cc1)c1ccccc1CC[N+](=O)[O-] 8.4%
COc1ccccc1/C=C1\SC(=S)N(Nc2nc(C)cc(C)n2)C1=O 0.7%
Cc1cc(C)nc(NN2C(=O)/C(=C/c3ccccc3)SC2=S)n1 12.4%
Cc1cc(C)n2nc(SCc3cc(=O)oc4cc(C)c(C)cc34)nc2n1 -31.2%
CC1(C)C(=O)Nc2ccccc2N1C(=O)COC(=O)CCSc1ccccc1 6.2%
COc1ccccc1-n1cnc(N)c1C(=O)c1ccccc1 4.4%
Cc1ccc(N2CCN(C(=O)c3ccccc3Br)CC2)c(C)c1 -48.2%
CCOC(=O)c1c(-n2c(C)cc(C=O)c2C)sc2c1CCCC2 -34.6%
CCOC(=O)c1c(N2C(=O)Nc3cc(Cl)c(Cl)cc3N2O)sc2c1CCCCC2 -30.1%
CCOC(=O)Nc1sc(C)nc1-c1ccccc1 5.8%
COC(=O)C1=C(C)N=C2SC(C)C(=O)N2C1c1cccc(F)c1 (stereo not drawn) -3.9%
CCOc1ccc(OCC)c(NS(=O)(=O)c2cccc3nsnc23)c1 -1.4%
Cn1c(C(=O)NCCN2CCOCC2)cc2sccc21 11.3%
COC(=O)c1ccc(/C=C/C(=O)c2ccc(OC)c(OC)c2)cc1 5.6%
COC(=O)c1ccc2nc(C)c(C)nc2c1 8.5%
COC(=O)c1ccc(/C=C/C(=O)c2ccc(OC)cc2)cc1 15.1%
COC(=O)c1ccc2c(c1)C(C)(C)C(/C=C/c1ccc(OC)c(OC)c1OC)=[N+]2C -29.3%
O=C(CCCCCN1C(=O)c2ccccc2C1=O)Nc1ccc(S(=O)(=O)N2CCCCC2)cc1 8.2%
c1ccc(Cc2nn3c(Cn4nnc5ccccc54)nnc3s2)cc1 15.9%
COc1ccc(CCNC(=O)C2CC(=O)N(C3CCCC3)C2)cc1OC (stereo not drawn) -44.7%
Cc1cc(=O)n2c(ccc3ccccc32)c1C#N 8.7%
CCC(C)(C)NC(=O)C(c1cccs1)N(CC1CCCO1)C(=O)Cn1nnc2ccccc21 (stereo not drawn) -0.8%
Cc1cc(C)cc(NC(=O)CSc2nnc(-c3ccccc3)n2N)c1 -9.3%
Nc1c(-c2ccc(Cl)cc2)cnn1-c1cccc([N+](=O)[O-])c1 2.9%
COc1ccc(C(=O)O/N=C(\C)c2ccccc2)cc1 2.4%
c1ccc(Nc2ccccn2)cc1 4.3%
c1ccc(Nc2cc(Nc3ccccc3)[nH]n2)cc1 11.7%
Cc1cc(-c2ccccc2)n2nc(C)c(C#N)c2n1 -0.5%
C=CCOC(=O)C1=C(C)NC(=O)NC1/C=C/c1ccccc1 (stereo not drawn) 16.7%
O=C(Cn1ccc2ccccc2c1=O)NCCC(=O)NC1CCN(Cc2ccccc2)CC1 -48.7%
O=C(N1CCOCC1)N1CCC(n2nnc3cc(F)ccc32)CC1 -19.8%
O=C(NCc1ccccc1)c1ccc(-c2ccc(F)cc2)o1 3.6%
COc1ccc(-c2nc(-c3ccc(Br)o3)no2)cc1OC -40.2%
COc1ccc(-c2noc(-c3ccc(Br)o3)n2)cc1OC 29%
Cc1ccc(CNC(=O)c2ccc(C#CC(C)(C)O)s2)cc1 20.2%
O=C(CNS(=O)(=O)/C=C/c1ccccc1)OCC(=O)N1CCC(Cc2ccccc2)CC1 -18.3%
Cc1nc2c3cnn(-c4ccccc4)c3ncn2n1 41.1%
c1ccc(-n2ncc3c2ncn2nnnc32)cc1 -8.9%
CC(C)C1N=C2c3ccccc3N=C(SCC#N)N2C1=O (stereo not drawn) -3.7%
CC(C)C1N=C2c3ccccc3N=C(SCC(=O)NCCc3ccc(S(N)(=O)=O)cc3)N2C1=O (stereo not drawn) -3.1%
CCn1c(CSc2nc3ccccc3s2)nnc1SCC(=O)c1ccc(O)cc1O -26.1%
COc1ccc(-n2nnnc2SCC(=O)c2cccc(OC)c2)cc1 8.8%
C=CCn1c(SCC(=O)c2ccc(OC)cc2)nnc1-c1cc2cccc(OC)c2o1 21.9%
COc1ccc(-n2nnnc2SCC(N)=O)cc1 20.8%
CCn1c(CSc2nc3ccccc3s2)nnc1SCC(=O)c1ccc(Cl)cc1 -26.1%
CCOC(=O)CNC(=O)CSc1nnc(-c2ccccc2OC)n1CC -10.2%
CCn1c(SCC(=O)C(C)(C)C)nnc1-c1ccccc1OC 5.6%
C=CCn1c(SCC(=O)Nc2ccc3c(c2)OCO3)nnc1-c1ccccc1OC -54.3%
COc1ccc(CNc2n[nH]c(NCc3ccc(OC)c(OC)c3)n2)cc1OC -86.4%
O=C(CC1(O)C(=O)Nc2ccccc21)c1cccnc1 (stereo not drawn) 26.9%
COc1cc2c(cc1NC(=O)CSc1nnnn1-c1ccccc1)oc1ccccc12 21.8%
CCc1ccc(C(=O)COC(=O)C(Cc2ccccc2)NC(=O)c2ccc(Cl)cc2)cc1 (stereo not drawn) -8.9%
CCc1ccc2nc3c(c(C(=O)O)c2c1)CCC3 7.8%
Cc1ccc(S(=O)(=O)N2CCC(=O)N2)cc1 -17.1%
